This is part of a sample that, as a whole, favours compounds with a hit. Of some 83,000 tested, about 20% had one in any assay.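 Plates (96-well) were seeded with cells, treated with compound at one concentration, and incubated for 48 hours before percent growth was determined.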 A number with no mark means an inactive call. The source made the active and inactive calls. Rule for the calls: active = growth percent below 10; inactive = the rest.
Columns and labels:
Assay in all cases: NCI-60 one-dose screen, 48 h (100 = growth as untreated, 0 = no growth, -100 = all killed)
Details in all cases: 10 µM unless noted
NCI-H23 lung = system: NCI-H23 lung
NCI-H226 lung = system: NCI-H226 lung
NCI-H322M lung = system: NCI-H322M lung
HOP-62 NSCLC = system: HOP-62 NSCLC
NCI-H460 lung = system: NCI-H460 lung
HOP-92 NSCLC = system: HOP-92 NSCLC
NCI-H522 lung = system: NCI-H522 lung
A549/ATCC NSCLC = system: A549/ATCC NSCLC
786-0 renal = system: 786-0 renal
COLO 205 colon = system: COLO 205 colon
DU-145 prostate = system: DU-145 prostate
K-562 leukemia = system: K-562 leukemia
MALME-3M melanoma = system: MALME-3M melanoma
MDA-MB-231 breast = system: MDA-MB-231 breast
RXF 393 renal = system: RXF 393 renal
SF-268 CNS = system: SF-268 CNS
SF-295 CNS = system: SF-295 CNS
SF-539 CNS = system: SF-539 CNS
UACC-257 melanoma = system: UACC-257 melanoma
M14 melanoma = system: M14 melanoma

SMILES	growth (NCI-H23 lung)	growth (NCI-H226 lung)	growth (NCI-H322M lung)	growth (HOP-62 NSCLC)	growth (NCI-H460 lung)	growth (HOP-92 NSCLC)	growth (NCI-H522 lung)	growth (A549/ATCC NSCLC)	growth (786-0 renal)	growth (COLO 205 colon)	growth (DU-145 prostate)	growth (K-562 leukemia)	growth (MALME-3M melanoma)	growth (MDA-MB-231 breast)	growth (RXF 393 renal)	growth (SF-268 CNS)	growth (SF-295 CNS)	growth (SF-539 CNS)	growth (UACC-257 melanoma)	growth (M14 melanoma)
N=C(N)c1ccc(S(N)(=O)=O)cc1	93.6%	101%	96.2%	87.1%	113%	93.6%	91.8%	91.9%	90.8%	122%	104%	106%	87.6%	110%	66.7%	96.1%	98.8%	129%	93%	94.7%
Fc1ccc(Nc2nnc(-c3ccc(Cl)cc3)o2)cc1	95%	93.8%	103%	89.5%	105%	95.5%	74%	81.3%	104%	94.2%	107%	70.6%	95.6%	85.9%	100%	99.3%	102%	103%	88.9%	95.4%
Cc1csc(Nc2nc(-c3ccc(Cl)cc3)nc(C(Cl)(Cl)Cl)n2)n1	95.3%	110%	-3.18% (active)	76.4%	56.6%	83.3%	92.8%	34.6%	89.5%	52.6%	12.6%	87.2%	99.9%	79.9%	87.1%	90.5%	60.8%	87.2%	98.7%	95.9%
COc1ccc(-n2c(/C=C/c3ccc(O)c(OC)c3)cc(/C=C/c3ccc(O)c(OC)c3)nc2=O)cc1	42.5%	70.7%	83.6%	63.4%	78%	79.8%	29.3%	79.1%	82.8%	56.8%	68.9%	11.8%	85%	43.8%	45.4%	41.4%	82.3%	39%	82.2%	40.4%
Nc1ncnc2nc(Br)[nH]c12	92.7%	85.9%	108%	98%	106%	94.7%	85.9%	77.1%	95.1%	103%	102%	89.6%	100%	99.8%	103%	98.3%	102%	103%	87.7%	92.1%
COc1ccc2[nH]c(-c3ccc(Cl)cc3)cc(=O)c2c1	94.5%	97.6%	92%	104%	100%	88.6%	86.7%	96.3%	88.3%	105%	105%	97.4%	98.6%	95.6%	111%	98.2%	97%	99.9%	98%	95.1%
COc1ccc(C2CC(=O)c3c(nc4ccc(Cl)cc4c3N)C2)cc1 (stereo not given)	102%	104%	104%	109%	104%	98.3%	100%	106%	97%	114%	101%	93.4%	106%	114%	99.3%	108%	95.4%	107%	113%	103%
C[C@@H]1CCCCCCCCC[C@H](O)C(=O)C[C@@H](SC[C@@H](O)C(=O)O)C(=O)O1	96.5%	102%	116%	97.5%	108%	90.8%	66.4%	85.8%	85.7%	117%	95.2%	15.5%	94.7%	96%	112%	98%	104%	97.8%	83.4%	87%
C[Si](C)(C)Cc1ccccc1	102%	114%	119%	99.9%	120%	110%	139%	120%	98%	139%	125%	126%	115%	115%	132%	122%	103%	107%	112%	104%
N#C/C(=C\c1ccc(-c2ccc(Br)cc2)o1)c1nc(-c2cccs2)cs1	91.3%	102%	97.8%	107%	103%	91%	94.4%	109%	100%	125%	100%	97%	101%	89.3%	107%	102%	100%	93.8%	102%	95.8%
Cn1cc(-c2csc(-c3cn(CCNC(=O)OC(C)(C)C)c4ccccc34)n2)c2cccnc21	65.7%	55.9%	90.1%	72.5%	92.6%	56.6%	52.6%	78.8%	93.6%	73.3%	101%	56.2%	82.8%	82.9%	105%	90.5%	97.7%	93.1%	92.2%	61.1%
COC(=O)CNc1nc(N(C)O)nc(N(C)O)n1	48.7%	61.3%	54.6%	34.2%	17.7%	35.2%	53.2%	46.5%	25.9%	12.7%	34.7%	35%	97.6%	43%	47.2%	34.3%	45.2%	47.5%	76.9%	46%
NCCn1cc(-c2nc(-c3c[nH]c4ncccc34)cs2)c2cc(Br)ccc21	81.9%	80.3%	80.1%	78.1%	14.9%	53.6%	100%	65.3%	87.3%	-17.1% (active)	82.3%	19.4%	95.9%	56.7%	80.5%	82.8%	102%	84.2%	95.5%	87.7%
Cc1cccc(C)c1NC(=O)CSC(=S)N1CCN(CCOCCO)CC1	100%	117%	85.8%	105%	114%	110%	90%	101%	96.4%	113%	101%	96%	87.3%	116%	125%	93.9%	95.9%	94.3%	112%	100%
Cc1ccccc1-c1nc(C(Cl)Cl)nc2cc(-c3ccccc3)nn12	50.4%	75.3%	86.3%	54.9%	81.5%	45.8%	82.8%	25.1%	93.7%	41.7%	57.8%	52.2%	86.2%	44.9%	3.45% (active)	88.1%	81.6%	76.3%	107%	94%
N#CC1c2ccccc2-c2ccccc2N1C(=O)c1ccccc1 (stereo not given)	22.6%	17.8%	57%	48.7%	18.1%	45.2%	14.5%	31.8%	17%	-1.39% (active)	11.9%	41.5%	84%	16.6%	31.7%	34.4%	4.01% (active)	0.949% (active)	75.9%	2.12% (active)
